51 compounds from PubChem BioAssay AID2685 (National Center for Advancing Translational Sciences (NCATS), 2010) can be followed below.

Hit rate of the full screen: of about 320,000 compounds, about 2,100 (0.66%) were called active. Roughly 53% stayed inconclusive and do not appear here. This is one part of a sample in which actives are shown more often than they occur. Calls follow the shape of the dose curve; as a rule, active = well fitted inhibition curve with a large enough effect in the signal ratio, with a control signal flat (not every such curve was filed as active); inconclusive = small, poorly fitted or top-dose-only effect, or effect the other way, or a change in a side signal; inactive = flat fitted curve, though single readings scatter; the % refers to the signal ratio.
Potency is read from the fitted curve at half-maximal effect.

This assay can be described thus: qHTS Assay for Lipid Storage Modulators in Drosophila S3 Cells.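 As to cell number change: cells counted by Cell Tracker Red CMTPX staining in the red channel.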 The conditions noted are these: BODIPY lipid droplet fluorescence, 18-24 h, cells fed with added oleic acid; cell number change: measured here: cell count max response; series mostly up to 46.1 µM. An excerpt:
NIH Molecular Libraries Probe Production Centers Network [MLPCN] NIH Chemical Genomics Center [NCGC] MLPCN Grant: 1 R03 MH085686-01 Assay Submitter (PI): Beller, Mathias; Max-Planck-Institut fur Biophysikalische Chemie NCGC Assay Overview: Storing lipids as a reservoir for energy or the anabolism of elementary metabolites is a common feature of probably all cells and is conserved from bacteria to humans. The universal cellular lipid storage organelle is the so-called lipid storage droplet (LD). Although ubiquitous, LDs share a simple structure composed of a hydrophobic core that harbors the storage lipids, which is shielded by a droplet-specific phospholipid monolayer to which proteins are attached. The current model of LD biogenesis involves an incorporation of the lipid core into the membrane leaflets of the endoplasmic reticulum (ER) followed by a subsequent budding-like maturation of a LD, which ultimately pinches off. Once released, LD volume can increase by localized lipogenesis or fusion of existing droplet. Storage lipids are re-mobilized enzymatically by lipase activity. Lipase regulation in the adipocyte is heavily studied and involves multiple components including catecholamine signaling, the LD-associated proteins Perilipin and comparative gene identification (CGI-58) and at least two lipases named hormone sensitive lipase (HSL) and adipocyte triglyceride lipase (ATGL). LD regulation outside of the adipocyte is poorly understood and only few components are known. However, there is an urgent need to learn more about ectopic fat depots as mislocalized storage of lipids, for example in the liver or muscle, is an eminent health problem associated with insulin resistance or the metabolic syndrome. We developed a laser-scanning cytometer assay to enable 1,536-well screening and combined the results of the small molecules screen with an RNAi database based on lipid storage.
Triacsin C (Sigma-Aldrich T-4540), an inhibitor of long-chain fatty acyl CoA synthetase that blocks synthesis of triglycerides, was used as a positive control for lipid under-storage. A total of 23 nL of compound solution of different concentrations were transferred to the assay plates using a Kalypsys pin tool equipped with a 1,536-pin array containing 10-nL slotted pins (FP1S10, 0.457-mm diameter, 50.8 mm long; V&P Scientific). One microliter of oleic acid (400 uM) was added, and the plate was lidded with stainless steel rubber gasket lined lids containing pinholes. […] Fluorescence was detected by excitation of the fluorophores with a 488-nm laser on an Acumen Explorer (TTP Lab Tech). The total intensity in channel 2 (500-530 nm) reflected lipid droplet accumulation. Cells were detected using channel 3 (575-640 nm) with 5-um width and 100-um depth filters. The ratio of the number of objects in PMT channel 2 over the number of objects in PMT channel 3 was also calculated. Percent activity was computed relative to an internal control (100% inhibited lipid droplet deposition due to the presence of 20 uM Triacsin C), which was added to 32 wells/plate.
For the compound `O=C(O)CCn1c(=S)oc2ccccc21`, the Potency result is “inactive” and the cell number change was found to be 2.74%.
The like results for `O=C(c1ccc(S(=O)(=O)NCc2ccco2)cc1)N1CCN(Cc2ccccc2F)CC1` were, in that order, “inactive” and -10.8%.
The like results for `O=C1Nc2ccc(Br)cc2C1(O)Cc1ccncc1` (stereo not drawn) were, in that order, “inactive” and 16.8%.
For the compound `COc1ccc(OC)c(NC(=O)c2cc(-c3c(C)cc(C)cc3O)n[nH]2)c1`, the Potency is 0.206 µM (active) and the cell number change is 13.7%.
The like results for `CCC1CCCCN1C(=O)CNCC1CCCO1` (stereo not drawn) were, in that order, “inactive” and 14.6%.
The like results for `Cc1ccc(CNC(=O)C(N=C2NS(=O)(=O)c3ccccc32)C(C)C)cc1` (stereo not drawn) were, in that order, “inactive” and 10.7%.
The matching figures for `CCOc1ccccc1CNC(=O)CCC(=O)N1Cc2ccccc2Oc2ncccc21`: “inactive” and -10.6%.
Take `CC(C(=O)NC1=NCCS1)N1C(=O)C2CC=CCC2C1=O` (stereo not drawn): the Potency is 29.1 µM (active) and the cell number change was -25.7%.
Turning to `S=C(Nc1ccccn1)Nc1ccccc1Cl`, the Potency result is “inactive” and the cell number change amounted to -6.96%.
The like results for `O=C(OCC#CCSc1nnc(-c2ccccc2)o1)c1cccs1` were, in that order, “inactive” and -0.992%.
The like results for `CCc1ccc(NC(=O)[C@H](Cc2ccccc2)NC(=O)C2CCN(C(=O)[C@@H](N)CC(C)C)CC2)cc1` were, in that order, “inactive” and 18%.
The matching figures for `CC1=NN(C(C#N)c2ccc(F)cc2)C(c2ccccc2)C1` (stereo not drawn): “inactive” and -11.4%.
Turning to `C=CCC(NCc1ccco1)c1ccc(OC)c(OC)c1` (stereo not drawn), the Potency was 23.1 µM (active).
In the case of `CCOc1ccc(CNc2ccc(N3CCCC3)cc2)cc1`, the Potency entry is “inactive”.
`COCCOC(=O)/C(C#N)=C/c1cn(Cc2ccccc2)nc1-c1cccnc1`: the Potency entry is “inactive” and the cell number change is -16.4%.
The like results for `COC(=O)[C@@H](NC(=O)NCc1ccccc1F)C(C)C` were, in that order, 25.9 µM (active) and -6.12%.
For `O=C(NC(Cc1ccccc1)C(=O)O)/C(=C\c1ccc(Cl)cc1)NC(=O)c1ccco1` (stereo not drawn), the Potency was 0.0411 µM (active).
For the compound `CCN(CC)S(=O)(=O)c1ccc(N2CCOCC2)c(NC(=O)CN2C(=O)NC(C)(c3ccccc3)C2=O)c1` (stereo not drawn), the Potency entry is “inactive”.
In the case of `CC(=O)Nc1c(O)nc(SCC(=O)N2CCCCC2)[nH]c1=O`, the Potency entry was “inactive” and the cell number change came out at -10.1%.
The matching figures for `CCOC(=O)Cc1csc(N/N=C/c2ccc(C(F)(F)F)cc2)n1`: “inactive” and -3.51%.
Consider `O=C(NCC(=O)N1CCN(c2ccccc2F)CC1)c1ccc(Br)o1`, for which the Potency entry is “inactive”.
Still for that read-out and setting: the result for `COc1ccc(/C=N/S(=O)(=O)c2ccc(C)cc2)cc1` reads “inactive”.
For the compound `Cc1ccc2c(c1)C(=O)C(=O)N2CCCOc1ccccc1C`, the Potency entry is “inactive” and the cell number change is -3.05%.
For the compound `CCN1C(=O)[C@@H]2[C@@H](c3ccc(-c4ccc5c(c4)OCO5)c(OC)c3)N3CCCC[C@@]3(C(=O)OC)[C@@H]2C1=O`, the Potency result was “inactive”.
With `O=S(=O)(/N=C(\c1ccccc1F)N1CCCCC1)c1ccccc1`, the Potency entry is “inactive” and the cell number change amounted to -0.464%.
Regarding `Cc1cc(C)n(CCCN2C(=O)c3cccc4cccc(c34)C2=O)n1`, the Potency entry was “inactive”.
For the compound `Cc1ccc(S(=O)(=O)Nc2c(O)c3ccccc3oc2=O)cc1C`, the Potency result was “inactive” and the cell number change is 6.35%.
The like results for `CCc1cc(C(=O)Nc2ncccc2O)sc1C` were, in that order, “inactive” and -6.68%.
In the case of `O=C(NCCCn1ccnc1)C(=O)NCC1OCCN1S(=O)(=O)c1ccc(Br)cc1` (stereo not drawn), the Potency entry was “inactive” and the cell number change was -6.41%.
The matching figures for `CC1CN(c2nc3ccccc3nc2SCC(=O)Nc2ccc(F)cc2)CC(C)O1` (stereo not drawn): 20.6 µM (active) and 22.5%.
The like results for `O=C(c1cc(-c2ccc(O)cc2)on1)N1CCN(c2ccc(F)cc2)CC1` were, in that order, “inactive” and -16.1%.
The like results for `CCCCCC(=O)N1CCN(CCN=CC2=C(O)CC(c3cccs3)CC2=O)CC1` (stereo not drawn) were, in that order, “inactive” and 0.809%.
As to `Cc1ccc(S(=O)(=O)N2CCCCC2)cc1NC(=O)COC(=O)Cc1c(F)cccc1Cl`, the Potency entry was “inactive” and the cell number change is 10%.
As to `CCC1CCCCN1CCCNC(=O)c1ccc2c(c1)NC(=O)CS2` (stereo not drawn), the Potency result was “inactive” and the cell number change was 20.8%.
The matching figures for `Cn1c(C(=O)NCc2ccccc2)cc2oc3ccccc3c21`: “inactive” and 12.4%.
Take `O=C(/C(=C/c1cccc(Cl)c1)c1nc2ccccc2[nH]1)c1ccccc1`: the Potency is 9.2 µM (active) and the cell number change was -22.6%.
The like results for `Cn1c(=O)c2c(SCC(=O)N3CCOCC3)nc(-c3ccccc3Cl)nc2n(C)c1=O` were, in that order, “inactive” and -19.8%.
As for `COc1cccc(CNC(=O)COC(=O)c2nc(Cl)c(Cl)c(Cl)c2Cl)c1`, the Potency is 14.6 µM (active) and the cell number change was -29.4%.
The like results for `CCC(=O)Nc1ccc(NC(=O)c2ccccc2Cl)nc1` were, in that order, “inactive” and 7.43%.
With `CC(C)C[C@H](NC(=O)C1(c2ccccc2)CCN(C(=O)[C@H]2CSCN2C(=O)OC(C)(C)C)CC1)C(=O)O`, the Potency entry was “inactive”.
Take `COc1cccc(NC(=O)CN(C)C(=O)CSc2ccc3c(c2)OCCO3)c1`: the Potency entry is “inactive” and the cell number change worked out at 2.81%.
Regarding `C=CCOc1ccc(/C=N/N2C(=O)C(CC(=O)Nc3ccc(F)cc3F)SC2=NC)cc1` (stereo not drawn), the Potency was 18.4 µM (active) and the cell number change was 23%.
The like results for `O=C(OCC(=O)N1CCCC1)c1c(Cl)ccc(Cl)c1Cl` were, in that order, 2.91 µM (active) and 9.01%.
The matching figures for `O=C(Cc1c(F)cccc1Cl)NCCCn1ccnc1`: “inactive” and -2.56%.
The like results for `CCOC(=O)c1ccc(NC(=S)N2CCCC(C)C2)cc1` (stereo not drawn) were, in that order, “inactive” and 4.19%.
`Cc1csc(NC(=O)c2cccc(Cn3nc(C)c(Br)c3C)c2)n1`: the Potency result was “inactive” and the cell number change came to -7.75%.
The like results for `Cc1ccc(CNC(=O)c2cc(C3CC3)nc3c2cnn3C(C)C)cc1` were, in that order, “inactive” and -11.5%.
As to `COC(=O)COc1ccc(S(=O)(=O)Nc2ccc(C(N)=O)cc2)cc1`, the Potency entry was “inactive” and the cell number change was 10.2%.
The like results for `O=C(COC(=O)c1ccc(Br)c(S(=O)(=O)N2CCOCC2)c1)NCC1CCCO1` (stereo not drawn) were, in that order, 0.58 µM (active) and -0.879%.
Regarding `Cc1ccc(NC(=O)CC2Oc3ccc(C)cc3NC2=O)c(C)c1` (stereo not drawn), the Potency result was “inactive” and the cell number change was 7.72%.
As for `COc1ccc(S(=O)(=O)Oc2cccc(C(=S)N3CCOCC3)c2)cc1`, the Potency entry is “inactive” and the cell number change turned out to be -15.5%.
